{"source": "PubChem BioAssay AID720597", "about": "(Broad Institute, 2013)", "note": "Measured potencies and affinities stand elsewhere. Calls of active or inactive are those of the source.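 Rule for the calls: active = fitted half-maximal dose no more than twice the top valid tested dose, for compounds that lower signal; inconclusive = fit invalid, or curve flat with activity between -70 and -30; inactive = potency past limit, curve flat within ±30, or signal increasing.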"}
{"target": "NAD-dependent protein deacylase sirtuin-5, mitochondrial (Homo sapiens) (UniProt Q9NXA8)", "sequence (Q9NXA8 whole entry, looked up)": "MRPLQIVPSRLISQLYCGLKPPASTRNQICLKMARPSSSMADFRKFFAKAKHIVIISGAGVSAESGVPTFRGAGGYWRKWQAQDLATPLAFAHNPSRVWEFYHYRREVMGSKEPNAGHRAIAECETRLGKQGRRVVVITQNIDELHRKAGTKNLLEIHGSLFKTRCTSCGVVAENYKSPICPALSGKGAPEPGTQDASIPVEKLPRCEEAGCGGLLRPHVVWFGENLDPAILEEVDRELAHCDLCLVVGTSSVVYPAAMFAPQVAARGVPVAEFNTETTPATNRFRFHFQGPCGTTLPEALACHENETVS", "assay": "blockers of sirtuin-5 peptide desuccinylation – biochemical, fluorescence imaging, cherry-pick, set 6, dose response (AID 720597);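 note: lower AMC signal can also come from blocking the trypsin step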", "conditions": "Purified SirT5, succinyl-peptide-AMC/trypsin fluorescence; series mostly up to 15 µM"}
{"smiles": "C[C@@H]1CN([C@@H](C)CO)C(=O)c2cc(-c3cccc(F)c3)cnc2O[C@@H]1CN(C)Cc1ccncc1", "outcome": "inactive"}
{"smiles": "C[C@H](O)C#Cc1ccc2c(c1)O[C@@H](CN(C)Cc1ccc(-c3ccccc3)cc1)[C@@H](C)CN([C@H](C)CO)S2(=O)=O", "outcome": "inactive"}
{"smiles": "COc1ccc(S(=O)(=O)N(C)C[C@@H]2OCCCC[C@@H](C)Oc3ccc(NC(=O)Nc4ccc(C(F)(F)F)cc4)cc3C(=O)N([C@@H](C)CO)C[C@@H]2C)cc1", "outcome": "inactive"}
{"smiles": "Cc1cccc(-c2noc(CN(C(=O)c3ccc(Br)o3)C(C)C)n2)c1", "outcome": "inactive"}
{"smiles": "C[C@@H]1CCCCO[C@@H](CN(C)C(=O)C2CCCCC2)[C@H](C)CN([C@@H](C)CO)C(=O)c2cc(NC(=O)Nc3ccc(F)cc3)ccc2O1", "outcome": "inactive"}
{"smiles": "O=C(NC1CCCC1)N[C@@H]1CC[C@H](CC(=O)N2CCOCC2)O[C@H]1CO", "outcome": "inactive"}
{"smiles": "COCC(=O)N1C[C@@H]2[C@H](c3ccccc31)[C@H](CO)N2Cc1cc(F)ccc1F", "outcome": "inactive"}
{"smiles": "COc1ccccc1-c1ccc2n(c1=O)C[C@@H]1[C@@H](CO)[C@H](C(=O)N3CCCCC3)[C@H]2N1CC1CC1", "outcome": "inactive"}
{"smiles": "C[C@@H]1CCCCO[C@H](CN(C)C(=O)Cc2ccccc2)[C@@H](C)CN([C@H](C)CO)C(=O)c2cc(NS(=O)(=O)c3cn(C)cn3)ccc2O1", "outcome": "inactive"}
{"smiles": "C[C@H](CO)N1C[C@H](C)[C@H](CN(C)Cc2cccc(C(F)(F)F)c2)OCc2ccccc2-c2ccccc2C1=O", "outcome": "inactive"}
{"smiles": "CN(C)C(=O)c1cccc(-c2ccc(C3[C@@H]4CN(C(=O)c5ccccn5)C[C@H]3N4)cc2)c1", "note": "(stereo partly specified)", "outcome": "inactive"}
